We go through 38 compounds from PubChem BioAssay AID652208 (Broad Institute, 2013).

Results with a measured potency or affinity are listed apart. A number with no mark means an inactive call.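 Rule for the calls: active = Loss of cell signal with fitted half-effect dose at or below twice the top valid tested dose; inconclusive = Poor fit, or flat fit from -70 to -30 percent; inactive = Half-effect above limit, rising signal, or flat within 30 percent.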

The assay is described as follows: viability loss in HEK293T cells – cell-based, cherry-picks, cytotoxicity control for HIV Vif inhibitor project, dose response (AID 652208).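 Note: 0% = median neutral control wells and -100% = median staurosporine control wells.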 To be noted: CellTiter-Glo luminescence, 24 h; series mostly up to 26 µM; activity change, negative = cytotoxicity: at the top concentration. On the technique in general: Cellular ATP, detected with luciferase, serves as a proxy for viable cell number.
Take `COc1ccc(CC(NC(C)=O)C(=O)NC2CCN(C(=O)c3ccccc3F)CC2)cc1` (stereo not drawn): the “activity change, negative = cytotoxicity” value is -6.87%.

As for `CCc1ccc(N2C(=O)/C(=C/c3cccs3)N(CC(=O)OC)C2=S)cc1`, the “activity change, negative = cytotoxicity” value was -3.31%.

Consider `COc1cccc(NC(=O)NC2(C(F)(F)F)Oc3ccccc3O2)c1`, for which the “activity change, negative = cytotoxicity” value was -13.2%.

In the case of `O=C(Nc1cnccn1)Nc1ccccc1Cl`, the “activity change, negative = cytotoxicity” value was 8.02%.

On to `COc1ccc(C(=O)NCc2oc(-c3ccccc3)cc2C(=O)O)cc1`, for which the “activity change, negative = cytotoxicity” value is 5.02%.

Turning to `CC(O)CN(C)CC/C=C1/c2ccccc2CSc2ccccc21` (stereo not drawn), the “activity change, negative = cytotoxicity” value was 2.18%.

With `Oc1ccc(-c2nc(-c3ccc(O)c(O)c3)cs2)cc1`, the “activity change, negative = cytotoxicity” value was 1.6%.

As for `COc1cc(Nc2nc3ccccc3n3nnnc23)cc(OC)c1OC`, the “activity change, negative = cytotoxicity” value was -9.03%.

In the case of `O=C(c1cc(Cl)c(=O)n(Cc2ccccc2)c1)N1CCOCC1`, the “activity change, negative = cytotoxicity” value is 13.2%.

Take `Cc1ccc(C(C)C)c(OCC#CCN2CCOCC2)c1`: the “activity change, negative = cytotoxicity” value was 2.59%.

Turning to `COc1cccc(N2CCN(S(=O)(=O)c3cc4c(cc3C)N(C)CCO4)CC2)c1`, the “activity change, negative = cytotoxicity” value was -2.23%.

Regarding `Cc1nc(-c2ccccc2OC(F)(F)F)[nH]c(=O)c1Cl`, the “activity change, negative = cytotoxicity” value was 0.156%.

As to `O=S(=O)(Nc1nc2ccccc2nc1NCc1ccco1)c1ccc(Cl)cc1`, the “activity change, negative = cytotoxicity” value was -17.6%.

With `COc1cc(-c2cnc3c(NC=O)cc(-c4cccc(NC(C)=O)c4)cn23)cc(OC)c1OC`, the “activity change, negative = cytotoxicity” value is -21.3%.

`COC(=O)c1sc(-c2ccc(Cl)cc2)cc1NC(=O)CSCC(=O)O`: the “activity change, negative = cytotoxicity” value is -1.52%.

For the compound `COC(CNC(=O)C1CCN(C(=O)c2cc3oc(C)cc3n2Cc2c(F)cccc2Cl)CC1)OC`, the “activity change, negative = cytotoxicity” value is -8.63%.

On to `CCOC(=O)Cc1csc(NC(=O)CSc2nnnn2-c2ccc(CC)cc2)n1`, for which the “activity change, negative = cytotoxicity” value is -4.71%.

With `O=C(Nc1ccnc(-c2cccnc2)n1)c1cccs1`, the “activity change, negative = cytotoxicity” value is -0.234%.

As to `CCN(CC)c1ccc2cc(C(N)=O)c(=O)oc2c1`, the “activity change, negative = cytotoxicity” value was 3.22%.

Consider `Cc1ccc(S(=O)(=O)NC(=O)Nn2c(C)nnc2C)cc1`, for which the “activity change, negative = cytotoxicity” value is -11.6%.

Turning to `COc1ccc(-c2ccc3c(N)c(C(=O)c4ccc(OC)c(OC)c4)sc3n2)cc1`, the “activity change, negative = cytotoxicity” value is -18.1%.

With `Cc1cc(/C=C2\NC(=S)N(C)C2=O)ccc1N1CCCC1`, the “activity change, negative = cytotoxicity” value is 3.57%.

`CCc1ccc(S(=O)(=O)Nc2ccc(-c3ccc4nnc(C)n4n3)cc2)s1`: the “activity change, negative = cytotoxicity” value is 5.8%.

On to `COc1ccc(/C=c2\s/c(=C/C(=O)c3ccc(C)cc3)[nH]c2=O)c(OC)c1`, for which the “activity change, negative = cytotoxicity” value is -7.38%.

On to `O=C(c1cc(COc2cccc3cccnc23)on1)N1CCC[C@H]1CO`, for which the “activity change, negative = cytotoxicity” value was 15.7%.

Take `CCOC(=O)Nc1ccc(NCc2ccc(F)cc2)nc1N`: the “activity change, negative = cytotoxicity” value was -5.02%.

In the case of `COCCN(C(=O)COC(=O)Cc1ccc(Cl)cc1)c1c(N)n(Cc2ccccc2)c(=O)[nH]c1=O`, the “activity change, negative = cytotoxicity” value was -2.42%.

With `CCCCOc1cccc2c(=O)n(CC(=O)Nc3ccc4c(c3)OCCO4)ccc12`, the “activity change, negative = cytotoxicity” value is 6.23%.

For `Cc1ccc2c(COC(=O)c3ccccc3OC(F)F)cc(=O)oc2c1`, the “activity change, negative = cytotoxicity” value was -30.2%.

`Cc1cccc2cc(CN(CC3CCCO3)C(=O)NC3CCCCC3)c(=O)[nH]c12` (stereo not drawn): the “activity change, negative = cytotoxicity” value was 6.93%.

In the case of `CCCn1nnc(NC(=O)C(c2ccccc2)c2ccccc2)n1`, the “activity change, negative = cytotoxicity” value was -16.2%.

Take `N#Cc1cc2c(=O)n3ccccc3nc2n(-c2ccccc2Cl)c1=O`: the “activity change, negative = cytotoxicity” value is -12.7%.

As for `CCc1nnc(NC(=O)c2sc3nc4cc(C)ccc4cc3c2N)s1`, the “activity change, negative = cytotoxicity” value was 3.92%.

Take `O=C(CCCCn1ccc(=O)[nH]c1=O)Nc1ccc(O)c(C(=O)O)c1`: the “activity change, negative = cytotoxicity” value is -5.73%.

Consider `COc1ccc(OC)c(NC(=O)c2nc(-c3ccccc3)oc2C)c1`, for which the “activity change, negative = cytotoxicity” value is -7.11%.

Take `CCOc1ccc(C(=O)c2cc([N+](=O)[O-])ccc2N2CCOCC2)cc1`: the “activity change, negative = cytotoxicity” value is -13.8%.

In the case of `COc1cccc(NC(=O)c2cc(C(=O)Nc3cccc(OC)c3)n(C)n2)c1`, the “activity change, negative = cytotoxicity” value was -15.1%.

For the compound `CCCn1c(=O)c(C(=O)Nc2ncccc2O)c(O)c2ccccc21`, the “activity change, negative = cytotoxicity” value was 4.21%.
